From PubChem BioAssay (Tox21)
Values joined by “and” are separate entries in the source; they are usually repeats but may differ in a detail not shown here. Equal values may be shown once. Inconclusive results are not listed. A call without a number means that no potency is given here. Active and inactive are the calls of the source. The call rests on the fitted dose curve; in most records, active means well fitted curve in the direction sought with a large enough effect in the repeat runs; inconclusive means weak or mixed curves; inactive means no such curve, though single readings can be large; an effect the other way counts as inactive or inconclusive.

Test: Caspase-3/7 induction in CHO-K1 cells by small molecules, qHTS cell viability counter screen (AID 1346979); further: nearly all actives have a fitted effect of over 35% in size
Conditions: CellTiter-Fluor fluorescence, 17 h; series mostly up to 92.4 µM
Summary of the method: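 In the same wells as the caspase read, viability of compound-treated wild-type CHO-K1 cells was assessed using CellTiter-Fluor, added after 16hr at 37C and measured by fluorescence following 1hr further incubation.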
Potency means the concentration at half of the fitted maximal effect.

SMILES	Potency
CCCC[N+]1(C)CCCC1 (tested in a mixture with another compound)	61.9 µM (active)
CCOP(=S)(NC(C)C)Oc1ccccc1C(=O)OC(C)C (stereo unspecified)	61.1 µM (active)
Cc1ccc2cc3c(ccc4ccccc43)c3c2c1CC3	inactive
O=S1OCC2C(CO1)C1(Cl)C(Cl)=C(Cl)C2(Cl)C1(Cl)Cl (stereo unspecified)	61.2 µM (active) and 68.5 µM (active)
CN1C2CCC(C)(C)C1CC(OC(=O)C(O)(c1cccs1)c1cccs1)C2 (stereo unspecified)	inactive
COP(=O)(OC)Oc1ccc([N+](=O)[O-])cc1	inactive
CCN(CC)CCc1c[nH]c2ccccc12	inactive
CSC1=N[C@@](C)(c2ccccc2)C(=O)N1Nc1ccccc1	8.63 µM (active)
O=[N+]([O-])c1cccc2cccc([N+](=O)[O-])c12	inactive
Oc1ccc([C@H]2CNCc3c2ccc(O)c3O)cc1O	29.8 µM (active)
CO/N=C(\C(=O)OC)c1ccccc1CO/N=C(\C)c1cccc(C(F)(F)F)c1	0.137 µM (active)
FC(F)C(F)(F)OCC(Cn1cncn1)c1ccc(Cl)cc1Cl (stereo unspecified)	48.3 µM (active)
COc1ccc2[nH]cc(CCN(C(C)C)C(C)C)c2c1	inactive
O=[N+]([O-])[O-].[Tl+]	61.6 µM (active)
c1ccc(Nc2ccc(Nc3ccccc3)cc2)cc1	48.4 µM (active)
c1csc(-c2ccc(-c3cccs3)s2)c1	inactive
CCCCCCC[CH2][Sn]([Cl])([Cl])[CH2]CCCCCCC	54.4 µM (active)
Nc1ccc(N=Nc2ccccc2)cc1	29.8 µM (active)
CCN(CC)Cc1nccn1-c1ccc([N+](=O)[O-])cc1C(=O)c1ccccc1Cl	inactive
C=Cc1cccc(CCl)c1	inactive
N#Cc1c[nH]cc1-c1cccc2c1OC(F)(F)O2	48.6 µM (active)
c1ccc(N=NNc2ccccc2)cc1	56.4 µM (active)
O=C1C(Cl)=C(Cl)C(=O)C(Cl)=C1Cl	24.2 µM (active) and 24.3 µM (active)

Test: Caspase-3/7 induction in CHO-K1 cells by small molecules, qHTS assay (AID 1346980); further: nearly all actives have a fitted effect of over 15% in size
Conditions: CHO-K1 caspase-3/7 induction, Caspase-Glo luminescence, 17 h; series mostly up to 92.4 µM
Summary of the method: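 Wild-type cells were seeded at 1,500 per well and settled 5 hr at 37 C, 5% CO2, then exposed to DMSO-dissolved compounds for 17 hr. Caspase-Glo 3/7 reagent was added, and luminescence was read after 30min at room temperature.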

SMILES	Potency
O=C1C[C@@H]2OCC=C3CN4CC[C@]56c7ccccc7N1[C@H]5[C@H]2[C@H]3C[C@H]46	inactive
CCCC[N+]1(C)CCCC1 (tested in a mixture with another compound)	inactive
Cc1ccccc1OP(=O)(Oc1ccccc1C)Oc1ccccc1C	inactive
CC(C)(C)c1ccc(OP(=O)(Oc2ccccc2)Oc2ccccc2)cc1	inactive
C[C@]12Cc3cn[nH]c3C[C@@H]1CC[C@@H]1[C@@H]2CC[C@@]2(C)[C@H]1CC[C@]2(C)O	inactive
CCOP(=S)(NC(C)C)Oc1ccccc1C(=O)OC(C)C (stereo unspecified)	inactive
Cc1cc(C2CC2)nc(Nc2ccccc2)n1	inactive
CC1=C2C[C@H]3[C@@H](CC=C4C[C@@H](O)CC[C@@]43C)[C@@H]2CC[C@]12O[C@@H]1C[C@H](C)CN[C@H]1[C@H]2C	inactive
Cc1ccc2cc3c(ccc4ccccc43)c3c2c1CC3	inactive
O=S1OCC2C(CO1)C1(Cl)C(Cl)=C(Cl)C2(Cl)C1(Cl)Cl (stereo unspecified)	inactive
CN1C2CCC(C)(C)C1CC(OC(=O)C(O)(c1cccs1)c1cccs1)C2 (stereo unspecified)	inactive
COP(=O)(OC)Oc1ccc([N+](=O)[O-])cc1	inactive
CCCCCCCc1ccc(O)cc1	inactive
CCN(CC)CCc1c[nH]c2ccccc12	inactive
C#CCC1=C(C)C(OC(=O)C2C(C=C(C)C)C2(C)C)CC1=O (stereo unspecified)	inactive
CN1CCc2cc(Cl)c(O)cc2[C@H]2c3ccccc3CC[C@@H]21	inactive
CSC1=N[C@@](C)(c2ccccc2)C(=O)N1Nc1ccccc1	inactive
O=[N+]([O-])c1cccc2cccc([N+](=O)[O-])c12	inactive
CO/N=C(\C(=O)OC)c1ccccc1CO/N=C(\C)c1cccc(C(F)(F)F)c1	inactive
CCOP(=O)(Sc1ccccc1)Sc1ccccc1	inactive
FC(F)C(F)(F)OCC(Cn1cncn1)c1ccc(Cl)cc1Cl (stereo unspecified)	inactive
COc1ccc2[nH]cc(CCN(C(C)C)C(C)C)c2c1	inactive
O=[N+]([O-])[O-].[Tl+]	inactive
C[C@H]1[C@H](c2ccc(Cl)cc2)SC(=O)N1C(=O)NC1CCCCC1	inactive
CCOP(=O)(OCC)Oc1nc(Cl)c(Cl)cc1Cl	inactive
c1ccc(Nc2ccc(Nc3ccccc3)cc2)cc1	inactive
c1csc(-c2ccc(-c3cccs3)s2)c1	inactive
CCCCCCC[CH2][Sn]([Cl])([Cl])[CH2]CCCCCCC	68.5 µM (active)
